# Inconclusive results are not listed. Activity calls are given as the source filed them. The call rests on the fitted dose curve; in most records, active means well fitted curve in the direction sought with a large enough effect; inconclusive means small, poorly fitted or top-dose-only effect, or another doubt; inactive means no such curve, though single readings can be large; an effect the other way counts as inactive or inconclusive.
# How the values were obtained:
# [1] = Confirmatory screen GU Rhodamine qHTS for Zika virus inhibitors qHTS (AID 1347157); further: potency means the concentration at half of the fitted maximal effect; nearly all actives have a fitted effect of over 70% in size
# Method in brief: (§1)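 Enzyme 25 nM in Tris-HCl pH 8.0 + 0.01% Tween 20; compounds up to 114 microM, 15 min RT dark; + Rhod110 substrate 1.5 microM; read t0 and 15 min; delta fluorescence → % inhibition → 4-parameter Hill fit.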
# [2] = test system: Zika virus NS2B-NS3 protease (unlinked complex); experiment: Primary screen GU Rhodamine qHTS for Zika virus inhibitors: Unlinked NS2B-NS3 protease assay (AID 1347159); further: potency means the concentration at half of the fitted maximal effect; nearly all actives have a fitted effect of over 60% in size
# Method in brief: as §1
# [3] = Confirmatory screen NINDS Rhodamine qHTS for Zika virus inhibitors (AID 1347161); further: potency means the concentration at half of the fitted maximal effect; nearly all actives have a fitted effect of over 60% in size
# Method in brief: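 Each compound, titrated, sat 15 min with 25 nM linked protease before 1.5 microM Rhodamine110 substrate went in. Fluorescence gain over the next 15 min, in pH 8.0 Tris with Tween 20, gave Hill-fitted curves.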
# [4] = test system: Zika virus NS2B-NS3 protease (linked); experiment: 384 well plate NINDS AMC confirmatory qHTS for Zika virus inhibitors (AID 1347163); further: nearly all actives have a fitted effect of over 50% in size; further: potency means the concentration at half of the fitted maximal effect
# Method in brief: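 Fluorescence at 355/460 nm was read after 25 minutes of cleavage of 30 microM Ac-VKTGKR-AMC at room temperature, in the dark. Before substrate addition, compounds (up to 1 mM final) sat ~15 minutes with 5, 30 or 60 nM linked protease. Signals were normalized to no-enzyme and no-inhibitor wells.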
# [5] = test system: Zika virus NS2B-NS3 protease (linked construct); experiment: 384 well plate NINDS Rhodamine confirmatory qHTS for Zika virus inhibitors (AID 1347164);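 further: fluorescence from protease cleavage of Ac-LKRR-rhodamine 110 substrate; nearly all actives have a fitted effect of over 65% in size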; further: potency means the concentration at half of the fitted maximal effect
# Method in brief: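 Linked NS2B-NS3 protease (final 5, 30 or 60 nM) preincubated ~15 minutes with compounds, then 10 microM Ac-LKRR-Rhodamine 110 added. Fluorescence (485/538 nm) read after 25 minutes at room temperature, normalized to no-enzyme and no-inhibitor controls.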
# [6] = Vero cells viability qHTS for Zika virus inhibitors (AID 1347167)
# Method in brief: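 To flag cytotoxic protease inhibitors, viability is measured by ATP-dependent luminescence (CellTiter Glo) after cells attached overnight receive compound for 24 to 48 hours in DMEM with 4% FBS.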
# [7] = test system: Zika virus NS2B-NS3 protease; experiment: Primary screen GU AMC qHTS for Zika virus inhibitors (AID 1347154); further: nearly all actives have a fitted effect of over 70% in size
# Method in brief: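 Unlinked Zika NS2B hydrophilic domain/NS3 protease domain noncovalent complex (25 nM final) in 10 mM Tris-HCl pH 8.0, 0.01% Tween 20, with AMC peptide substrate. Fluorescence (ex 340, em 450 nm) change over 15 min, room temperature; percent inhibition fitted to 4-parameter Hill equation.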
# [8] = test system: Zika virus NS2B-NS3 protease (linked construct); experiment: Primary screen NINDS Rhodamine qHTS for Zika virus inhibitors (AID 1347160); further: nearly all actives have a fitted effect of over 55% in size; further: potency means the concentration at half of the fitted maximal effect
# Method in brief: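 Enzyme (25 nM, linked NS2B-NS3) was preincubated 15 min with compound in 10 mM Tris-HCl pH 8.0, 0.01% Tween 20. Rhodamine110 substrate (1.5 microM) was then added and fluorescence read at start and after 15 min.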
# [9] = ZIKV-mCherry secondary qHTS for Zika virus inhibitors (AID 1347158); further: potency means the concentration at half of the fitted maximal effect
# Method in brief: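 Compounds were tested in Vero monkey kidney cells infected with recombinant mCherry-expressing Zika virus at MOI 1 for 48-72 h at 37 °C. Fixed cells were nuclear-stained and imaged, and infection rate was taken as the fraction of mCherry-positive cells.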
Compound,Potency [1],Potency [2],Potency [3],Potency [4],Potency [5],outcome [6],Potency [7],Potency [8],Potency [9]
CC(O)(C(=O)O)C1CCC2(C)C1CCC1(C)C2CCC2C3(C)CCC(O)C(C)(COC4OC(CO)C(O)C(O)C4O)C3CCC21C (stereo not drawn),13.1 µM (active),7.94 µM (active),13.1 µM (active),39.8 µM (active),12.6 µM (active),inactive,–,–,–
Cc1ccc(OC[C@H](O)[C@H](C)NC(C)C)c2c1CCC2,–,–,–,–,–,–,inactive,inactive,–
N#Cc1ccc(N2N=C3c4ccc(C(=O)O)cc4CC[C@@H]3[C@@H]2C2CCCC2)cc1Cl,2.21 µM (active),1.41 µM (active),1.75 µM (active),inactive,4.47 µM (active),inactive,–,2 µM (active),2.51 µM (active)
COc1cc(C(=O)O)ccc1NC(=O)C1NC(CC(C)(C)C)C(C#N)(c2ccc(Cl)cc2F)C1c1cccc(Cl)c1F (stereo not drawn),4.41 µM (active),2.51 µM (active),4.94 µM (active),–,–,–,–,inactive,–
CC(C)(C)Sc1c(CC(C)(C)C(=O)O)n(Cc2ccc(Cl)cc2)c2ccc(OCc3ccc4ccccc4n3)cc12,3.93 µM (active),–,3.93 µM (active),14.1 µM (active),inactive,inactive,–,4.47 µM (active),–
O=C(Nc1ccc(/C=C/c2ccc(NC(=O)c3cc(S(=O)(=O)O)c4cccnc4c3O)cc2S(=O)(=O)O)c(S(=O)(=O)O)c1)c1cc(S(=O)(=O)O)c2cccnc2c1O,2.82 µM (active),–,2.51 µM (active),44.7 µM (active),15.8 µM (active),–,–,–,inactive
CC#C[C@@H](CC(=O)O)c1ccc(OCc2ccc(CN3CCC4(C=Cc5ccccc54)CC3)s2)cc1,2.78 µM (active),3.16 µM (active),3.5 µM (active),5.01 µM (active),–,inactive,–,5.62 µM (active),inactive

# Reference: PubChem BioAssay (NCATS)
